Results taken from ChEMBL document CHEMBL3433997, “St. Jude Leishmania screening dataset” (2016).

Columns and labels:
Format in all cases: functional
[1] = target: Solute carrier family 2, facilitated glucose transporter member 1 (Homo sapiens) (UniProt P11166); experiment: ST_JUDE_LEISH: Cytotoxicity at 2uM final concentration against transgenic Leishmania Mexicana promastigotes LmGLUT1 that are glucose transport deficient and complemented with the human glucose transporter GLUT1. Activity is measured by DNA content using SYBR green in vitro
Solute carrier family 2, facilitated glucose transporter member 1 (Homo sapiens), sequence (P11166 whole entry): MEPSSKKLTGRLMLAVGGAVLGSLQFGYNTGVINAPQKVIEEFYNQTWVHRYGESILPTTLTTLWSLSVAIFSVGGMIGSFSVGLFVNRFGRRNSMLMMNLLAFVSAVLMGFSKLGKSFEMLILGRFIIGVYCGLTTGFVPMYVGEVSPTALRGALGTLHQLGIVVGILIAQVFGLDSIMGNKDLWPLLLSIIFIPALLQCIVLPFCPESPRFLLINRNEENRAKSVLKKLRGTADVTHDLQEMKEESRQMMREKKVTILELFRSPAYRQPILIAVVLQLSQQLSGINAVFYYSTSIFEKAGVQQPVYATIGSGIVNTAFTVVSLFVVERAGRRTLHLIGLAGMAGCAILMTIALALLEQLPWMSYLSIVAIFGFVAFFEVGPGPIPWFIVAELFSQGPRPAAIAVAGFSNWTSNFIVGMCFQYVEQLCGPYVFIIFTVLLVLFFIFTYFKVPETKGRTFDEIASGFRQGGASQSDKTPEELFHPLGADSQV

[2] = target: Hexose transporter 1 (Plasmodium falciparum) (UniProt O97467); experiment: ST_JUDE_LEISH: Cytotoxicity at 2uM final concentration against transgenic Leishmania Mexicana promastigotes LmPfHT that are glucose transport deficient and complemented with the Plasmodium falciparum hexose transporter. Activity is measured by DNA content using SYBR green in vitro
[3] = target: Glucose transporter (Leishmania mexicana) (UniProt O61059); experiment: ST_JUDE_LEISH: Cytotoxicity at 2uM final concentration against transgenic Leishmania Mexicana promastigotes LmGT2 that are glucose transport deficient and complemented with the L. Mexicana glucose transporter 2. Activity is measured by DNA content using SYBR green in vitro

SMILES | inhibition [1] | inhibition [2] | inhibition [3]
CC1CC(NCCCNc2cc(=O)c3ccccc3[nH]2)c2cc(Cl)c(Cl)c(Cl)c21 (centres undefined) | -1.12% | -1.47% | -2.15%
COc1ccc2nccc([C@@H](O)CN3CCC(NCCOc4ccc(F)cc4F)CC3)c2c1 | 7.55% | 6.58% | -1.61%
COc1ccc(-c2cncc(-c3ccc(OC)c(OC)c3)n2)cc1OC | 2.76% | 2.56% | 3.88%
Nc1nc(N)c2c(Cl)c(N(Cc3ccccc3)Cc3ccccc3)ccc2n1 | 23.6% | 23.5% | 7.75%
Cc1cc(N2CCCC2)nc(Nc2ccc(NC(=O)C(C)C)cc2)n1 | 5.62% | 2.73% | -6.48%
CC(C)CN(C)c1ncnc2c1nc(-c1cncc(C#N)c1)n2CCNCc1ccccc1 | 3.34% | 3.26% | 4.39%
CN1CCN(c2ccc(Nc3nccc(-c4c(-c5cccc(NC(=O)c6c(F)cccc6F)c5)nn5ccccc45)n3)cc2)CC1 | 21.9% | 17.8% | 4.51%
CCCCCCc1cc2cc(-c3csc(C=Cc4ccccc4)n3)c(=O)oc2cc1O | 9.95% | 10.6% | 9.7%
Cc1ccc(-n2cc(CNCC3CCN(CCO)CC3)c(-c3ccc(F)cc3)n2)cc1 | 85% | 2.77% | 28.2%
COc1cc(NC(=O)/C=C/c2cccc3ccoc23)ccc1OCCN(C(C)C)C(C)C | 9.36% | 3.8% | 1.81%
COc1cc(OC)c(OC)cc1C=NN=c1cc(C)[nH]c2ccccc12 | 1.25% | 1.67% | -1.17%
CCCCCCNC(=O)C1Cc2c([nH]c3cc(Cl)ccc23)C2(CCN(CCC)CC2)N1 (centres undefined) | 3.28% | 2.13% | 2.32%
CN(C)CCCOc1ccc(CCCCc2ccc(Cl)cc2C(=O)c2ccccc2)cc1 | 13.3% | 10.2% | 7.71%
Cc1nc(C)c(-c2ccc(Oc3ccc(Cl)cc3Cl)cc2)c(O)c1Br | -1.34% | -0.13% | 0.66%
CC(C)c1ccc(N2CCN(CCCCNC(=O)c3ccc(NC(=O)c4cc(Cl)cc(Cl)c4)cc3)CC2)cc1 | -0.22% | 1.11% | 1.9%
CCCc1cc(C(=O)N[C@@H](Cc2ccccc2)[C@H](O)CNC(C)(C)c2cccc(OC)c2)c(F)c(N2CCCC2=O)c1 | 9.67% | 7.94% | 9.99%
CCNc1cc(C(=O)N[C@@H](Cc2ccccc2)[C@H](O)CNC2(C)CCCCC2)cc(N2CCCCS2(=O)=O)c1 | 1.96% | -0.16% | -0.26%

SMILES | inhibition [1] | inhibition [2] | inhibition [3]
N=C(NCCc1ccc(Cl)cc1)c1ccc(Cl)c(Cl)c1 | 2% | 2.64% | 1.15%
CN(C)C(=O)CCCn1c(CNCCCNc2cc(=O)c3ccccc3[nH]2)cc2c(Cl)cc(Cl)cc21 | 0.57% | 2.54% | 2%
Cc1cc(N(C)CCN(C)C)nc(Nc2ccc(Br)cc2)n1 | -0.17% | 3.61% | 2.53%
COCCN1CCC(N(Cc2ccc(-c3ccc(OC(F)(F)F)cc3)cc2)C(=O)Cn2c(CCc3cccc(F)c3F)cc(=O)c3ccccc32)CC1 | 4.31% | 4.88% | 4.4%
Cc1cc(-c2ccc3c(c2)CCN(CCC2CCC(NC(=O)/C=C/c4cccc(Cl)c4)CC2)CC3)on1 (centres undefined) | 4.19% | 3.51% | 3.57%
COc1cc(-c2cc3cc(Cl)c(Cl)cc3[nH]2)ccc1C(=O)NCCC1CCCN1C (centres undefined) | -0.78% | -0.94% | -1.26%
COc1ccc2[nH]ccc(=NN=CC=Cc3ccccc3)c2c1 | -0.13% | 2.19% | -3.26%
O=[N+]([O-])c1cccc(-c2nc3cc(C4=NC5CCCCC5N4)ccc3[nH]2)c1 (centres undefined) | 0.61% | 2.08% | 1.26%
CC1(C)OC[C@]2(C)[C@@H](CC[C@]3(C)C4=CC(=O)CCC4CC[C@@H]23)O1 (some centres undefined) | 0.57% | 1.6% | 2.59%
CCCC(=O)c1cnc2c(Oc3cc(Cl)ncn3)cccc2c1Nc1ccccc1C | 6.96% | 4.84% | 6.89%
C[C@@H](N/C(=N\c1ccccc1Cl)Nc1ccc(C#N)cc1O)c1ccc(Br)cc1 | 6.22% | 5.06% | 3.66%
N#Cc1cccc(Nc2nccc(NCC(O)c3ccc(C(F)(F)F)cc3)n2)c1 (centres undefined) | 3.05% | 3.09% | 0.03%
Cc1ccc(NC(=O)c2ccc(CN3CCCN(CC4CCCCC4)CC3)cc2)cc1F | 8.8% | 6.75% | 11.2%
COc1cc2nc(N3CCC(CNC(=O)c4cccc5cc[nH]c45)CC3)nc(N)c2cc1OC | 6.26% | 4.21% | 5.67%
CC(C)(CNC(=O)/C=C/c1ccc(Cl)c(Cl)c1)CNc1cc(=O)c2ccccc2[nH]1 | -0.77% | 0.05% | -2.49%
CCCN1CCN(CCNc2c3ccccc3nc3ccccc23)CC1 | 96.4% | 97.2% | 94.2%
